According to the supplement of paper PMC10981050:
Several values for one entry are separate records, joined by “and”; a condition that tells them apart may be missing. Identical values can stand only once. Counter-ions that a name gives are not always drawn.

Legend:
Experiment in all cases: cell viability relative to vehicle control; higher = less cytotoxic
Conditions in all cases: 10 µM
K562 = tested on: K562
Method in brief: (§1)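 CRISPR-edited mutant clones and isogenic wild-type clones from four leukaemia lines were screened against Selleck bioactive, kinase and epigenetic probe libraries, with identity-inconsistent compounds excluded. Each compound was acoustically dispensed at a single 10 µM dose into 384-well plates holding 2000 cells in 50 µL medium per well. After 48 h the supernatant was removed and CellTiter-Glo luminescence was read. Viability was expressed as percent of the on-plate vehicle control and analysed in Genedata Screener.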

MARIMO = tested on: MARIMO
Method in brief: as §1

MOLM14 = tested on: MOLM14
Method in brief: as §1

OCI-AML2 = tested on: OCI-AML2
Method in brief: as §1

| Structure (SMILES) | cell viability (K562; SRSF2 genotype: SRSF2 P95H/wt) | cell viability (K562; SRSF2 genotype: SRSF2 wt/wt) | cell viability (MARIMO; SRSF2 genotype: SRSF2 P95H/wt) | cell viability (MARIMO; SRSF2 genotype: SRSF2 wt/wt) | cell viability (MOLM14; SRSF2 genotype: SRSF2 P95H/wt) | cell viability (MOLM14; SRSF2 genotype: SRSF2 wt/wt) | cell viability (OCI-AML2; SRSF2 genotype: P95H/wt) | cell viability (OCI-AML2; SRSF2 genotype: wt/wt) |
| --- | --- | --- | --- | --- | --- | --- | --- | --- |
| CN(C)N(C)C(=O)[C@@]1(Cc2ccccc2)CCCN(C(=O)[C@@H](Cc2c[nH]c3ccccc23)NC(=O)C(C)(C)N)C1 [Anamorelin] | 82.4% and 78.3% | 80.7% | 70.5% | 74.3% | 76.5% | 78.8% | 69.2% | 68.2% |
| CC(CCc1ccccc1)NCC(=O)c1ccc(O)c(C(N)=O)c1 (stereo not given) [Labetalone hydrochloride] | 92.1% and 89.7% | 108% | 96.7% | 102% | 108% | 104% | 99.7% | 108% |
| CCc1c2c(nc3ccc(O)cc13)-c1cc3c(c(=O)n1C2)COC(=O)[C@]3(O)CC | 10.1% and 21.4% | 13.4% | 5.36% | 3.23% | 1.02% | 0.95% | 0.48% | 1.9% |
| COc1c(C)c2c(c(O)c1C/C=C(\C)CCC(=O)OCCN1CCOCC1)C(=O)OC2 [Mycophenolate mofetil (CellCept)] | 50.6% and 48.7% | 45.1% | 45.4% | 43.6% | 9.99% | 2.92% | 13.5% | 12.2% |
| CCCCCC(=O)O[C@]1(C(C)=O)CC[C@H]2[C@@H]3CCC4=CC(=O)CC[C@]4(C)[C@H]3CC[C@@]21C [Hydroxyprogesterone caproate] | 40.1% and 34.4% | 39.2% | 29.2% | 24.9% | 38.5% | 21% | 28.8% | 23.7% |
| C[Si](C)(C)CCOCn1ccc2c(-c3cn[nH]c3)ncnc21 | 98.4% and 99.6% | 109% | 98.6% | 106% | 95.9% | 106% | 100% | 99% |
| Cc1nc(Nc2ncc(C(=O)Nc3c(C)cccc3Cl)s2)cc(N2CCN(CCO)CC2)n1 [Dasatinib Monohydrate] | 23.6% and 40.6% | 28.3% | 67.5% | 70.5% | 38.8% | 39% | 33.3% | 43.3% |
| O=c1c(-c2ccc(O)cc2)coc2cc(O[C@@H]3O[C@H](CO)[C@@H](O)[C@H](O)[C@H]3O)ccc12 [Daidzin] | 94.3% and 101% | 96.3% | 91.7% | 104% | 98% | 104% | 93.5% | 98.4% |
| Cc1onc(-c2c(Cl)cccc2Cl)c1C(=O)N[C@@H]1C(=O)N2[C@@H]1SC(C)(C)[C@@H]2C(=O)O [Dicloxacillin Sodium] | 99.5% and 95% | 101% | 101% | 103% | 98.7% | 98.3% | 93% | 109% |
| O=c1c2cc(O[C@@H]3O[C@H](CO)[C@@H](O)[C@H](O)[C@H]3O)c(O)cc2oc2cc(O)c([C@@H]3O[C@H](CO)[C@@H](O)[C@H](O)[C@H]3O)c(O)c12 [Neomangiferin] | 95.1% and 100% | 97% | 93.8% | 91.2% | 99.4% | 100% | 101% | 97.7% |
| C[C@@H](CN1CC(=O)NC(=O)C1)N1CC(=O)NC(=O)C1 [Dexrazoxane Hydrochloride] | 99.3% and 102% | 97.5% | 92.4% | 96.4% | 70.5% | 78% | 75.2% | 76.2% |
| CCCCCCCCOC(=O)c1cc(O)c(O)c(O)c1 [Octyl gallate] | 47.3% and 44.6% | 58.7% | 32.3% | 51% | 48.4% | 28.9% | 52.9% | 56.1% |
| C[C@]1(O)C[C@@H](O)[C@]2(O)C=CO[C@@H](O[C@H]3O[C@H](CO)[C@@H](O)[C@H](O)[C@H]3O)[C@@H]21 [Harpagide] | 105% and 99.4% | 101% | 106% | 98.7% | 106% | 103% | 97.6% | 103% |
| O=C1NC(=O)C(c2cnc3ccccn23)=C1c1cn2c3c(cc(F)cc13)CN(C(=O)N1CCCCC1)CC2 | 56.1% and 43.4% | 71.5% | 94.4% | 103% | 86.8% | 79.5% | 118% | 119% |
| CN1C(N)=N[C@](C)(c2cc(NC(=O)c3ccc(F)cn3)ccc2F)CS1(=O)=O [Verubecestat (MK-8931) Trifluoroacetat] | 97.5% and 98.8% | 96.9% | 98.1% | 108% | 95.8% | 102% | 99.8% | 107% |
| Cc1cc(NS(=O)(=O)c2ccc(N)cc2)no1 [Sulfamethoxazole] | 94.6% and 85.2% | 92.6% | 89.7% | 95.6% | 99.8% | 91.1% | 85.2% | 95.5% |
| Cc1ccc(Nc2c(F)cccc2Cl)c(CC(=O)O)c1 [Lumiracoxib (COX-189)] | 96% and 98.3% | 96.3% | 98.9% | 96% | 100% | 93.4% | 109% | 101% |
| NS(=O)(=O)c1cc2c(cc1Cl)N=CNS2(=O)=O [Chlorothiazide] | 100% and 94% | 94.5% | 98% | 105% | 102% | 97.8% | 93.7% | 109% |
| CC(=O)OC(C)C(C)C(=O)OCC12C3CC(C)(C)[C@H](O[C@@H]1C[C@]1(C)C3=CCC3C4(C)CCC(O[C@@H]5O[C@H](C(=O)O)[C@@H](O[C@H]6O[C@H](CO)[C@@H](O)[C@H](O)[C@H]6O)[C@H](O)[C@H]5O[C@@H]5OC[C@@H](O)[C@H](O)[C@H]5O)[C@](C)(CO)C4CCC31C)C2O (stereo not given in full) [Sodium Aescinate] | 90.7% and 98.9% | 93.9% | 95.5% | 96.8% | 89.4% | 92.3% | 88.5% | 93.2% |
| CNc1nc(Nc2cn(C(C)(C)C#N)nc2C)ncc1C(F)(F)F | 101% and 102% | 103% | 101% | 108% | 98.8% | 101% | 102% | 105% |
